Data from PubChem BioAssay (NCATS).
Values joined by “and” are separate entries in the source; they are usually repeats but may differ in a detail not shown here. Equal entries are not always repeated. Values without a mark were called inactive. Records with an inconclusive call do not appear. Active and inactive are the calls of the source. The call rests on the fitted dose curve; in most records, active means well fitted curve in the direction sought with a large enough effect; inconclusive means small, poorly fitted or top-dose-only effect, or another doubt; inactive means no such curve, though single readings can be large or run the other way.

Molecular target: T1, Hexokinase-4 (Homo sapiens) + Glucokinase regulatory protein (Homo sapiens) (UniProt P35557+Q14397)
T1 sequence (P35557 whole entry, looked up): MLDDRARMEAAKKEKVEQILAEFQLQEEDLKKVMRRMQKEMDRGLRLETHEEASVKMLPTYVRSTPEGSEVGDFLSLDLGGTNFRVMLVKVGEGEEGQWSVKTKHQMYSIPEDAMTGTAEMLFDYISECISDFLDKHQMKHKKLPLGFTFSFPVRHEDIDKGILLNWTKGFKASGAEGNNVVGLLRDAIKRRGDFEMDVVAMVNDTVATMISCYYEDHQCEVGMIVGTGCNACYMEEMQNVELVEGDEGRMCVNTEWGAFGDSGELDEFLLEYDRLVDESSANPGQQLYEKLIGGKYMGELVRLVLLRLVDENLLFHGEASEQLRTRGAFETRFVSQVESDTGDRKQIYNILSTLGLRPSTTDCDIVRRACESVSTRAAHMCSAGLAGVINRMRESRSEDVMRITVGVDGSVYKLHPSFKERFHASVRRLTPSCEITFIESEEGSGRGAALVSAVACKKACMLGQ
T1 sequence (Q14397 whole entry, looked up): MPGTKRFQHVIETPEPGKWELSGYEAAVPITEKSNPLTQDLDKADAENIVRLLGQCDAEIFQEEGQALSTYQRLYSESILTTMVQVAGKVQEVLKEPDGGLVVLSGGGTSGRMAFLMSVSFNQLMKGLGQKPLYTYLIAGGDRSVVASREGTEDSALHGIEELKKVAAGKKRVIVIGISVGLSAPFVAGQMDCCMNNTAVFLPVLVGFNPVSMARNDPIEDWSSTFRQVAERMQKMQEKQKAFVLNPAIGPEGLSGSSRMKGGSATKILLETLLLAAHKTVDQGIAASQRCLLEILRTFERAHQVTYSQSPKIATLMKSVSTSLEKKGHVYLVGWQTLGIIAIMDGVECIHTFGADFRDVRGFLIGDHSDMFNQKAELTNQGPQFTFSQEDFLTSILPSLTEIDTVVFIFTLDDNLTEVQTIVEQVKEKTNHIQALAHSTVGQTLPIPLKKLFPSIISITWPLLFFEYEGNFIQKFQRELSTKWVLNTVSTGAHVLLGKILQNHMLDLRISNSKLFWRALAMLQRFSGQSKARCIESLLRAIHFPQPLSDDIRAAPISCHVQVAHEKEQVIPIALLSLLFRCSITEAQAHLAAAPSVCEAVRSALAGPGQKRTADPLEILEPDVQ
Experiment: qHTS assay for inhibitors of recombinant human GCK-GKRP interaction: ADP-Glo assay (AID 743206);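 further: plate controls were DMSO plus enzyme for no effect and no enzyme for full effect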
Conditions: ADP-Glo luminescence, 60 min, 0% = vehicle-only wells with enzyme present; series mostly up to 76.9 µM
Summary of the method: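 Pin-transferred compounds meet a 15 nM GST-GCK/15 nM FLAG-GKRP/2 uM S6P mix (dispense concentrations). ATP is then added to 0.4 mM final with 5 mM glucose, and the reaction runs 60 min at room temperature. ADP is quantified luminescently.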

| Compound | outcome |
| --- | --- |
| O=[N+]([O-])c1ccc(-c2nc(-c3ccc(F)cc3)c(-c3ccncc3)[nH]2)cc1 | inactive |
| O=C1NC(c2cccc([N+](=O)[O-])c2)=CCN1c1ccccc1O | inactive |
| Nc1ncnc2n[nH]c(Nc3ccc(F)cc3)c12 | inactive |
| Cc1nn(-c2ccccc2)c(C)c1/C=N/N1CCN(Cc2ccccc2)CC1 | inactive |
| COc1cccc2c1[C@@H]1CN(CCCCn3c(=O)[nH]c4c(sc5ncc(-c6ccccc6)nc54)c3=O)C[C@@H]1CO2 | inactive |
| C[N+](C)(C)CCO | inactive |
| Cn1cnc2c(NCc3ccccc3)nc(NCCO)nc21 | inactive |
| O=C1NC(=O)/C(=C/c2ccc3c(c2)OC(F)(F)O3)S1 | inactive |

Molecular target: T1, Hexokinase-4 (Homo sapiens) + Glucokinase regulatory protein (Homo sapiens)
Experiment: qHTS assay for inhibitors of recombinant human GCK-GKRP interaction: HTRF assay (AID 743207);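 further: 0% = DMSO with GCK present and -100% = DMSO wells lacking GCK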
Conditions: recombinant GCK-GKRP HTRF binding, 60 min, with sorbitol-6-phosphate; series mostly up to 57.5 µM
Summary of the method: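 Steps: dispense GCK–GKRP complex (5 nM each, GST- and FLAG-tagged) with 2 uM S6P; pin in compounds; add XL665/Eu-cryptate-labelled antibodies; incubate 60 min at room temperature; read time-resolved FRET at 665 and 615 nm.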

| Compound | outcome |
| --- | --- |
| O=[N+]([O-])c1ccc(-c2nc(-c3ccc(F)cc3)c(-c3ccncc3)[nH]2)cc1 | inactive |
| O=C1NC(c2cccc([N+](=O)[O-])c2)=CCN1c1ccccc1O | inactive |
| Nc1ncnc2n[nH]c(Nc3ccc(F)cc3)c12 | inactive |
| Cc1nn(-c2ccccc2)c(C)c1/C=N/N1CCN(Cc2ccccc2)CC1 | inactive |
| COc1cccc2c1[C@@H]1CN(CCCCn3c(=O)[nH]c4c(sc5ncc(-c6ccccc6)nc54)c3=O)C[C@@H]1CO2 | inactive |
| C[N+](C)(C)CCO | inactive |
| Cn1cnc2c(NCc3ccccc3)nc(NCCO)nc21 | inactive |
| O=C1NC(=O)/C(=C/c2ccc3c(c2)OC(F)(F)O3)S1 | inactive |

Test system: not listed separately
Experiment: qHTS Assay for Identifying Gametocytocidal Compounds (AID 743244); further: potency means the concentration at half of the fitted maximal effect;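 on max response: on the % scale 0 is the no-effect control and ±100 the full control effect; actives lower the fluorescent signal which means gametocytes are killed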
Conditions: P. falciparum 3D7 stage III-V gametocytes, alamarBlue, 72 h; max response: active compounds read low
Summary of the method: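 Using 20,000 stage III–V 3D7 gametocytes per well, compounds were incubated 72 h under 37 °C/5% CO2. Viability was then assessed by 24 h alamarBlue reduction, measured fluorometrically at 525/598 nm.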

| Compound | max response | Potency |
| --- | --- | --- |
| CSCC[C@H](NC(=O)[C@H](Cc1c[nH]c2ccccc12)NC(=O)CCNC(=O)OC(C)(C)C)C(=O)N[C@@H](CC(=O)O)C(=O)N[C@@H](Cc1ccccc1)C(N)=O | -18.5% |  |
| C[C@H](CN1CCCC1)C(=O)c1ccc(C(F)(F)F)cc1 | 15.3% |  |
| O=C1OC2(c3ccccc31)c1cc(I)c(O)c(I)c1Oc1c2cc(I)c(O)c1I | -3.42% |  |
| Cc1cccc(C)c1NC(=O)c1cc(S(N)(=O)=O)c(Cl)cc1O | 11.8% |  |
| CCOC(=O)O[C@]1(C(=O)OCCl)CC[C@H]2[C@@H]3CCC4=CC(=O)C=C[C@]4(C)[C@H]3[C@@H](O)C[C@@]21C | -2.36% |  |
| CCC1=C[C@@H]2CN(C1)Cc1c([nH]c3ccccc13)[C@@](C(=O)OC)(c1cc3c(cc1OC)N(C)[C@H]1[C@@](O)(C(=O)OC)[C@H](OC(C)=O)[C@]4(CC)C=CCN5CC[C@]31[C@@H]54)C2 |  | 11.2 µM (active) |
| N[C@@H](Cc1cc(I)c(O)c(I)c1)C(=O)O | 18.2% |  |
| O=[N+]([O-])c1ccc(-c2nc(-c3ccc(F)cc3)c(-c3ccncc3)[nH]2)cc1 | -10.7% |  |
| C[C@H]1C[C@@H]2[C@H]([C@@H](O)C[C@@]3(C)[C@H]2CC[C@]3(O)C(=O)CO)[C@@]2(C)C=CC(=O)C=C12 | -12.4% |  |
| CCCCC/C=C\C/C=C\CCCCCCCC(=O)NC(C)c1ccccc1 (stereo not given) | -1.75% |  |
| O=C1NC(c2cccc([N+](=O)[O-])c2)=CCN1c1ccccc1O | 21.2% |  |
| Nc1ncnc2n[nH]c(Nc3ccc(F)cc3)c12 | 6.51% |  |
| CCOC(=O)c1ccc(OCCN2C[C@H](O)[C@@H](O)[C@H](O)[C@H]2CO)cc1 | -1.08% |  |
| O=C1CC[C@H](C(=O)N2CCCCC2)N1 | -15.9% |  |
| CNC[C@H](O)[C@@H](O)[C@H](O)[C@H](O)CO | 10.7% |  |
| OCCCc1ccccc1 | -2.92% |  |
| COc1c(C)c2c(c(O)c1C/C=C(\C)CCC(=O)OCCN1CCOCC1)C(=O)OC2 | 2.71% |  |
| Cc1nn(-c2ccccc2)c(C)c1/C=N/N1CCN(Cc2ccccc2)CC1 | 1.48% |  |
| COc1cccc2c1[C@@H]1CN(CCCCn3c(=O)[nH]c4c(sc5ncc(-c6ccccc6)nc54)c3=O)C[C@@H]1CO2 | 22.3% |  |
| CCCCCCCCCCCCCCCCCCNC(=O)OC1CCN(C(=O)OC[C@H](COC(=O)N(Cc2cccc[n+]2CC)C(=O)c2ccccc2OC)OC)CC1 |  | 15.8 µM (active) |

| Compound | max response | Potency |
| --- | --- | --- |
| CC(COc1ccccc1)NN (stereo not given) | -1.29% |  |
| CC(CCc1ccc2c(c1)OCO2)NN (stereo not given) | 15.4% |  |
| CCCCNc1ccc(C(=O)OCCN(CC)CC)cc1 | -4.4% |  |
| C[N+](C)(C)CCO | 1.6% and 15% |  |
| C[N+]1(C)CCC(OC(=O)C(O)(c2ccccc2)C2CCCC2)C1 (stereo not given) | -10.9% and -9.67% |  |
| Cc1cccc(N(C)C(=S)Oc2ccc3c(c2)CCC3)c1 | 14.9% |  |
| O=C(O)Cc1ccccc1Oc1ccc(Cl)cc1Cl | 10.5% |  |
| NC(=O)COCCN1CCN(C(c2ccccc2)c2ccc(Cl)cc2)CC1 (stereo not given) | -3.31% |  |
| CC1CC(=O)NN=C1c1ccc(NCC(C)(C)NCC(O)COc2cc(Cl)ccc2C#N)cc1 (stereo not given) | 11.8% |  |
| Cn1cnc2c(NCc3ccccc3)nc(NCCO)nc21 | 11.6% |  |
| CC(=O)CC/C=C(\C)CC/C=C(\C)CC/C=C(\C)CCC=C(C)C | -1.07% |  |
| CCN1CCN(C(=O)N[C@@H](C(=O)N[C@@H]2C(=O)N3[C@@H]2SC(C)(C)[C@H]3C(=O)O)c2ccccc2)C(=O)C1=O | -7.03% |  |
| CN1C(=O)CC(C)(c2ccccc2)C1=O (stereo not given) | -8.12% |  |
| CCOC(=O)c1ccc(NC(=O)CN2CCCCC2)cc1 | 11.1% |  |
| N#C/C(=C1/SC[C@@H](c2ccc(Cl)cc2Cl)S1)n1ccnc1 | 8.83% and -5.83% and 7.31% |  |
| O=C1NC(=O)/C(=C/c2ccc3c(c2)OC(F)(F)O3)S1 | -20.1% |  |
| O=C(OCC(COC(=O)c1cccnc1)(COC(=O)c1cccnc1)COC(=O)c1cccnc1)c1cccnc1 | 13.3% |  |
| O=C(COCCOCCOCC(=O)Nc1c(I)cc(I)c(C(=O)O)c1I)Nc1c(I)cc(I)c(C(=O)O)c1I | 31% |  |
| CN1CCC(N(Cc2cccs2)c2ccccc2)CC1 | 8.89% |  |
